HT1080 IDH1KD tx: qHTS for induction of synthetic lethality in tumor cells producing 2HG: qHTS for the HT-1080-IDH1KD cell line. HT-1080 IDH1 knockdown viability, ATP luminescence, 48 h. Potency, µM (doses to about 46.1 µM), for the others: top-dose activity, negative = toxicity, actives largely listed as cytotoxic. 360,000 compounds, 2% hits. AID 686971, 2013;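 also: 0% = DMSO wells and -100% = cell-free medium wells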
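Assay cells: HT-1080 with IDH1 knockdown, 750 per well, RPMI/5% FBS. Exposure: 48 h at 37 °C following 2 h pre-incubation. Read: CellTiter-Glo luminescence; fitted concentration-response, curve class assigned.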
HT1080-NT tox: qHTS for induction of synthetic lethality in tumor cells producing 2HG: qHTS for the HT-1080-NT fibrosarcoma cell line; HT-1080-NT fibrosarcoma viability, CellTiter-Glo ATP luminescence, 48 h; 360,000 compounds, 1.6% hits; Potency, µM (series often up to 46.1 µM), without a hit: at the top dose activity, negative = less viability, most hits filed as cytotoxic; AID 686970, 2013;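 also: NT is the 2HG producing partner of a matched IDH1 knockdown line; 0% = DMSO-treated cells and -100% = media-only wells without cells; nearly all actives have a fitted effect of over 55% in size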
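Viability by CellTiter-Glo luminescence after 48 h compound exposure at 37C of HT-1080-NT cells (750/well, RPMI, 5% FBS). % activity scaled between DMSO wells and medium-only wells, then curve-fitted and categorized by curve class.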
KB-V1 MDR tox: qHTS assay for MDR1-selective chemotherapeutics: Primary screen using the drug-selected MDR subline cells KB-V1 | 400,000 compounds, 3.4% hits | AID 1347076, 2019 | KB-V1 MDR cells viability, CellTiter-Glo, 72 h | Potency, µM (doses to about 46.1 µM), usual class: cytotoxic; also: % is scaled to controls: 0 for no effect and ±100 for the full control effect; nearly all actives have a fitted effect of over 60% in size
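Compound-treated KB-V1 multidrug-resistant cells, 72 h, 37 degrees C; viability by CellTiter-Glo. Fitted qHTS curves give the values.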
KB-3-1 tox: qHTS assay for MDR1-selective chemotherapeutics: Primary screen using the parental adenocarcinoma cell KB-3-1; KB-3-1 viability, CellTiter-Glo ATP luminescence, 72 h; Potency, µM (series often up to 46.1 µM), hits mostly cytotoxic; 400,000 compounds, 1.4% hits; also: % is scaled to controls: 0 for no effect and ±100 for the full control effect; nearly all actives have a fitted effect of over 60% in size
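KB-3-1 parental drug-naive adenocarcinoma cells in DMEM/10% FBS, incubated 72 h at 37 C with pin-transferred compounds across a concentration series. Viability by CellTiter-Glo luminescence; concentration-response curves fitted after normalization.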
S2 tox: Viability Counterscreen for Primary qHTS for Inhibitors of ATXN expression; Potency, µM (doses to about 56.7 µM), hits mostly cytotoxic; AID 651635, 2014; S2 cells (HEK-293 line with an ATXN2-luciferase reporter) viability, CellTiter-Fluor protease fluorescence, 24 h; 400,000 compounds, 0.49% hits; also: nearly all actives have a fitted effect of over 40% in size
ATXN2 expr inh: Primary qHTS for Inhibitors of ATXN expression; HEK-293 ATXN2-luciferase reporter, luminescence, 24 h; Potency, µM (titrated, usually from 57 µM), inactives show at the top dose activity change, negative = inhibition, usual class: inhibitors; 360,000 compounds, 0.72% hits; AID 1745845, 2022; also: % is scaled to controls: 0 for no effect and ±100 for the full control effect; nearly all actives have a fitted effect of over 55% in size
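ATXN2-luciferase reporter cells (luciferase flanked by upstream and downstream ATXN2 gene portions) were treated 24 h at 37 °C with compounds at up to 57 uM. SteadyGlo luminescence gave expression; GF-AFC fluorescence gave viability.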
Starred values were filed as active, the others as inactive; i = inactive; ? = inconclusive; nt = no result given; ! = a repeat was not active. In the library only some 6.2% were active in any assay of this set; here they are far more common. Calls follow the shape of the dose curve; as a rule, active = well fitted curve in the direction sought with a large enough effect; inconclusive = small, poorly fitted or top-dose-only effect, or another doubt; inactive = no such curve, though single readings can be large; an effect the other way counts as inactive or inconclusive. Potency is read from the fitted curve at half-maximal effect.

SMILES | HT1080 IDH1KD tx | HT1080-NT tox | KB-V1 MDR tox | KB-3-1 tox | S2 tox | ATXN2 expr inh
Cc1ccc(C(=O)Nc2ccc3c(c2)N(C)C(=O)c2ccccc2S3)cc1F | nt | nt | 6.51µM* | 8.2µM* | ? | ?
CCc1cccc(NC(=O)CCS(=O)(=O)c2ccc3nc(C)sc3c2)c1 | nt | nt | i | i | nt | nt
COC(=O)c1ccc2c(=O)n(CC3CCCO3)c(SCC(=O)Nc3ccccc3Cl)nc2c1 (stereo not given) | -18.2% | -3.1% | i | i | ? | ?
Cc1cc(C)cc(NC(=O)Cc2c(C(=O)O)c(C)cn2C)c1 | nt | nt | i | i | ? | 0.8%
CN(C)S(=O)(=O)c1ccc2c(c1)N(CC(=O)N1CCC(C(N)=O)CC1)CCS2 | nt | nt | i | i | i | -8.7%
COc1ccc(NC(=O)C2(S(=O)(=O)c3ccc(C)cc3)CC2)c(OC)c1 | nt | nt | i | i | ? | 4.6%
O=C(CN1C(=O)C2(CCCC2)NC[C@H]1c1cc(F)cc(F)c1)Nc1ccc2c(c1)C[C@@]1(C2)C(=O)Nc2ncccc21 | nt | nt | nt | nt | nt | -1.4%
COc1ccc(F)cc1S(=O)(=O)Nc1ccc2c(c1)CCCN2C(=O)c1cccs1 | nt | nt | i | i | i | -17.1%
COc1ccccc1NC(=O)CSc1oc(-c2ccccc2)nc1S(=O)(=O)c1ccccc1 | nt | nt | i | i | i | -5.1%
Cc1ccc(S(=O)(=O)N2CCCN(S(=O)(=O)c3ccc(C)c(C)c3)CC2)cc1C | 8.7% | 9.1% | 4.11µM* | i | ? | -16.8%
COc1cc(-c2cc(NC=O)c3ncc(-c4ccc(F)cc4)n3c2)cc(OC)c1OC | ? | ? | ? | i | ? | -31.2%
Cc1cnc(Nc2ccc(OCCN3CCCC3)cc2)nc1Nc1cccc(S(=O)(=O)NC(C)(C)C)c1 | nt | nt | nt | nt | nt | 3.9%
CCCCNc1ccc(C(=O)OCCN(CC)CC)cc1 | nt | nt | nt | nt | i | 2.8%
CCOC(=O)c1cccc(NC(=O)NCc2ccc3c(c2)CCN3C(=O)CC)c1 | nt | nt | i | i | ? | -21.0%
Cc1nn2c(COc3ccc(NC(=O)c4ccccc4Cl)cc3)nnc2c2ccccc12 | 14.6µM* | ? | ? | ? | i | 3.6%
CCOC(=O)N1CCN(C(=O)CCSc2ccc(Cl)cc2)CC1 | 8.6% | 6.9% | 23.1µM* | i | i | 7.4%
O=C(Nc1ncc(Cc2cccc([N+](=O)[O-])c2)s1)c1ccco1 | 4.61µM* | ? | i | 5.8µM* | i | nt
C=CCc1ccc(OCC(O)CN2CCN(c3ccccc3OC)CC2)c(OC)c1 (stereo not given) | -22.9% | -12.0% | i | i | i | -21.2%
CCOC(=O)/C=c1\s/c(=C\c2c(OC)ccc3ccccc23)c(=O)n1CC(=O)NCC1CCCO1 (stereo not given) | 7.94µM* | 10µM* | 2.31µM* | 4.61µM* | i | -7.0%
CNS(=O)(=O)c1cn(CC(=O)Nc2ccc(F)cc2F)cc1S(=O)(=O)NC | nt | nt | i | i | nt | nt
COc1cc([C@@H]2c3cc4c(cc3[C@@H](O[C@@H]3O[C@@H]5CO[C@@H](C)O[C@H]5[C@H](O)[C@H]3O)[C@H]3COC(=O)[C@H]23)OCO4)cc(OC)c1O | ? | -12.6% | i | 16.4µM* | ? | 1.12µM*
CCOc1ccc(CCNc2ncnc3onc(-c4ccc(F)cc4)c23)cc1OCC | nt | nt | 2.59µM* | i | ? | -22.1%
Brc1cccc[n+]1Cc1ccccc1C[n+]1ccccc1Br | nt | nt | i | i | nt | nt
O=C(CSc1nnc(-c2ccc(Cl)cc2)n1Cc1ccco1)Nc1ccc2c(c1)OCCO2 | ? | -22.7% | 4.11µM* | i | ? | -19.6%
C=CC[n+]1c(-c2ccccc2)csc1NC(C)(C)C | -4.4% | 1.2% | i | i | i | -11.1%
SMILES | HT1080 IDH1KD tx | HT1080-NT tox | KB-V1 MDR tox | KB-3-1 tox | S2 tox | ATXN2 expr inh
CCOC(=O)N1CCN(c2cc(N)c([N+](=O)[O-])cc2F)CC1 | -24.8% | -0.4% | 23.1µM* | i | ? | 5.9%
COc1ccc(NC(=O)C2(C)Cc3c(-c4ccc(NC(C)=O)cc4)ccnc3O2)cn1 (stereo not given) | ? | ? | i | ? | i | -18.9%
O=C(C1CCCN(Cc2ccccc2)C1)N1CCc2ccccc2C1 (stereo not given) | -24.3% | -27.6% | 23.1µM* | i | i | 3.3%
O=C(Cc1ccc2c(c1)OCCO2)N1CCN(S(=O)(=O)c2ccccc2C(F)(F)F)CC1 | 3.8% | 12.6% | 20.6µM* | i | i | 0.6%
CCOC(=O)C1CCN(C(=O)Cn2ncc3c([nH]c4ccc(C)cc43)c2=O)CC1 | nt | nt | i | i | i | 4.2%
COc1ccc(CC(N)c2csc(Nc3cc(Oc4ccccc4)ncn3)n2)cc1 (stereo not given) | ? | -22.6% | i | i | ? | ?
COc1ccc(-c2cc(C)no2)cc1S(=O)(=O)N(C)c1cccc(C)c1 | -6.9% | -3.6% | i | i | i | -14.0%
O=C(NCc1ccccc1C(F)(F)F)c1cccc2c1C(=O)c1ccc(N3CCC(N4CCCCC4)CC3)cc1S2(=O)=O | -10.6% | -4.4% | ? | i | ? | 28.2µM*
COc1ccc(C)cc1NC(=O)CSc1nc(=O)n(Cc2ccco2)c2c1CCC2 | nt | nt | i | i | i | ?
CC1=C(C(=O)Nc2ccccc2C)C(c2ccccn2)n2ncnc2N1 (stereo not given) | nt | nt | ? | i | i | 15.5%
COC(=O)c1ccc(-n2c(C)cc(C(=O)CCl)c2C)cc1 | ? | ? | i | ? | 29.9µM* | 15µM*
CCc1nc2ccc(C(=O)NC3CCN(C)CC3)cn2c1N(C)CCC(C)C | ? | 16.4µM* | i | i | i | 0.0%
C=CCn1c(SCc2ccc(C#N)cc2)nnc1-c1cccc(OC)c1 | -6.0% | -8.4% | i | i | i | -3.1%
CCCCOC(=O)c1ccc(NC(=O)c2ccc3c(c2)CCCN3S(C)(=O)=O)cc1 | nt | nt | ? | i | ? | 7.08µM*
CCn1cc(C(=O)N2CCCC2)c(=O)c2cc(S(=O)(=O)N3CC(C)CC(C)C3)ccc21 (stereo not given) | -6.6% | -0.4% | i | i | i | 3.1%
Cc1cc(SCc2sc(-c3ccc(C(F)(F)F)cc3)nc2C)ccc1OCC(=O)O | nt | nt | nt | nt | nt | 26.8%
CCn1c(-c2ccccc2F)nc2cc(NC(C)=O)cc(C(=O)NC(c3ccccn3)C(F)(F)F)c21 (stereo not given) | nt | nt | nt | nt | i | nt
Cc1cccc(C(=O)Nc2sc3c(c2C(=O)O)CCCC3)c1 | -24.2% | ? | 7.31µM*! | 6.51µM*! | ? | 33.5%
CCN(c1ccccc1)S(=O)(=O)c1ccc(C(=O)NC2CCN(Cc3ccccc3)CC2)cc1 | ? | -16.6% | ? | 16.4µM* | ? | ?

Compound activity: PubChem BioAssay, National Center for Advancing Translational Sciences (NCATS)
